Source: PubChem BioAssay
An excerpt weighted towards active compounds, which were near 2.2% of everything screened.
IEC-6 tox: counter-screen for KLF5 inhibitors: cytotoxicity in IEC-6 cells | IEC-6 cytotoxicity, luminescence viability | 290,000 compounds, 0.78% hits | inhibition, % at 5 µM;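 further: 0% = plate median of test compound wells and 100% = cytotoxic reference compound wells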
APP 5UTR inh: APP translation inhibition | inhibition, % at 2 µM | 190,000 compounds, 0.82% hits | SH-SY5Y APP 5'UTR-luciferase reporter, luminescence | AID 1285;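 active means inhibition above a set limit, derived from the sample mean plus 3 SD, cut at about 45% in these data; inconclusive means one replicate passes the limit while the other fails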
BaF3 parental: parental Ba/F3 viability inhibition as JAK2V617F counter-screen. CellTiter-Glo ATP luminescence. inhibition, % at 5.6 µM. 220,000 compounds, 1.1% hits;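 active means inhibition above a per-campaign cutoff, the mean inhibition of all tested compounds plus 3 SD, cut at about 27% in these data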;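 further: 0% = DMSO wells and 100% = JAK Inhibitor I control wells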
Ba/F3 V617F tox: loss of viability in JAK2V617F-driven Ba/F3 cells | Ba/F3 EpoR-JAK2V617F viability, ATP luminescence | AID 1446 | inhibition, % at 5.6 µM | 220,000 compounds, 1.1% hits;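 active means inhibition above the campaign mean plus 3 SD over all tested compounds, cut at about 24% in these data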;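 further: cytokine-independent growth of Ba/F3 cells driven by EpoR plus mutant JAK2; 0% = DMSO-treated cells and 100% = JAK inhibitor I control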
KLF5 inh: suppresses KLF5 promoter-driven expression; inhibition, % at 5 µM; DLD-1 KLF5 promoter-luciferase reporter, luminescence; AID 1700; 290,000 compounds, 0.23% hits;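 active means inhibition above a per-plate limit of that plate's mean compound inhibition plus 3 SD, cut at about 60% in these data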;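 further: 0% = DMSO wells and 100% = LY294002 at 200 µM; higher means less KLF5 promoter-driven luciferase light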
aSyn 5UTR inh: 5' untranslated region of α-synuclein, MLPCN primary screen; alpha-synuclein 5'UTR reporter, inhibitor activity; 300,000 compounds, 0.82% hits; inhibition, % (tested at 7.5 µM); AID 1813; in the data active means inhibition above about 60%; inconclusive means no clear call, values can overlap the other calls;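 further: H4 neuroglioblastoma cells stably carrying SNCA 5'UTR luciferase fusion; 0% = DMSO wells and 100% = positive control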
IEC-6 tox confirm: confirmation of cytotoxic compounds in rat IEC-6 intestinal epithelial cells; inhibition, % at 5 µM; 1,900 compounds, 63% hits; IEC-6 rat intestinal epithelial viability, luminescence; shares compounds with IEC-6 tox;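 further: 0% = vehicle and 100% = reference cytotoxic drug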
* hit, by the source's call; u = inconclusive; x = no result given. Unless noted, no stated cut-off is given here; in the data, active means inhibition above about 22%; inactive means the rest.

SMILES | IEC-6 tox | APP 5UTR inh | BaF3 parental | Ba/F3 V617F tox | KLF5 inh | aSyn 5UTR inh | IEC-6 tox confirm
O=C(COC(=O)CNC(=O)c1ccc(Cl)cc1Cl)NC1CCCCCCC1 | x | x | x | x | x | 9.5 | x
CCn1ncc(C2=NOC(C(=O)NCc3ccc(OC)cc3)C2)c1C (centres undefined) | 22.5* | -5.1 | 0.8 | -2.4 | -2.7 | 12.5 | 10.1
COc1cc(NC(=O)CN2C(=O)COc3ccc(S(=O)(=O)N4CCCC4)cc32)cc(OC)c1 | -1.2 | x | x | x | -17.3 | -18.7 | x
Cc1ccc(CS(=O)(=O)c2ncc(Cl)c(C(=O)Nc3ccc(OC(F)F)cc3)n2)cc1 | 31.3* | x | x | x | 9.6 | u | 14.6
COc1ccc(-n2nc(C#N)c(Cl)cc2=O)cc1 | 29.1* | 94.9* | 2.0 | 8.3 | -20.3 | x | 19.8
CCC(C)[C@H](NC(=O)C1(c2ccccc2)CCN(C(=O)OC(C)(C)C)CC1)C(=O)N[C@@H](C(=O)O)c1ccccc1 (some centres undefined) | 0.6 | x | x | x | -12.5 | -3.3 | x
c1ccc2c(OCCCN3CCCCCC3)cccc2c1 | 2.8 | x | x | x | -10.7 | 24.8 | x
CCCOc1nc2ccccc2cc1/C=C/C(=O)O | -1.2 | -6.6 | 2.2 | 3.4 | -19.1 | -7.5 | x
CS(=O)(=O)c1ncc(Cl)c(C(=O)Nc2ccc3ccccc3c2)n1 | 24.2* | 96.2* | 52.4* | 83.3* | 5.2 | 19.6 | 21.4
COc1ccc(CNC(=O)c2nc(S(=O)(=O)Cc3ccccc3)ncc2Cl)cc1 | 49.7* | x | x | x | 20.0 | u | 22.4*
c1ccc2c(c1)ccc1ncccc12 | -0.3 | 17.8 | 7.1 | -0.5 | 2.5 | 18.3 | x
Cc1cc2ccccn2c1C(=O)c1cc([N+](=O)[O-])cc([N+](=O)[O-])c1 | 3.3 | -34.3 | -2.7 | -3.3 | 3.8 | 2.3 | x
CCOC(=O)c1c(C)nc2cc(C)ccn12 | -6.2 | -2.4 | 2.7 | 1.7 | -16.6 | -9.9 | x
O=c1c(Cl)c(Cl)cnn1-c1ccccc1 | 94.8* | 96.0* | -7.9 | -1.1 | 10.0 | -29.4 | 30.8*
COc1c(Cl)cc(Cl)cc1/C=C/C(=O)c1ccc(NC(=O)c2cccs2)cc1 | 6.7 | 11.3 | 5.5 | -3.3 | -21.6 | -114.8 | x
COc1ccc(OCC(=O)NNC(=S)NC(=O)c2ccc(Br)o2)cc1 | 0.7 | x | x | x | -13.5 | -4.5 | x
COc1ccc(N(C)C2=NS(=O)(=O)c3ccccc32)cc1 | 54.6* | x | 61.0* | 50.0* | 56.4 | -70.4 | 29.5*
CC(=O)c1ccc(NS(=O)(=O)c2cc(-c3cnc(C4CC4)o3)ccc2C)cc1 | 10.7 | x | x | x | -31.7 | 32.7 | x
Cc1ccn2c(C(=O)CSc3ccccc3Cl)c(C)nc2c1 | 40.5* | -5.4 | 0.3 | -3.9 | 2.2 | 15.4 | 37.9*
COc1ccc(N(CC(=O)Nc2cc(Cl)ccc2C)S(=O)(=O)c2c(C)n[nH]c2C)cc1 | 37.8* | x | x | x | 22.1 | 9.8 | 12.2
CC(=O)Nc1ccc2nc(NC(=O)c3ccc([N+](=O)[O-])o3)sc2c1 | 56.5* | x | x | x | -31.8 | -100.0 | 13.1
Clc1cccc(CN2CCN(Cc3ccco3)CC2)c1 | 0.9 | x | x | x | -14.6 | -10.9 | x
COc1ccc(C2c3cc(OC)c(OC)cc3CCN2S(C)(=O)=O)cc1OC (centres undefined) | 36.4* | 15.3 | 57.5* | 75.5* | 2.4 | 22.4 | 9.7
CCc1nnc(NC(=O)c2nc(S(=O)(=O)Cc3ccc(C)cc3)ncc2Cl)s1 | 49.7* | x | x | x | 4.1 | -51.7 | 17.6
COc1ccccc1N1CCN(C2CCCN(C(=O)CN3CCCCC3=O)C2)CC1 (centres undefined) | 6.3 | x | x | x | -4.0 | 17.3 | x
SMILES | IEC-6 tox | APP 5UTR inh | BaF3 parental | Ba/F3 V617F tox | KLF5 inh | aSyn 5UTR inh | IEC-6 tox confirm
O=C1CC(c2cccc(Cl)c2)c2cc3c(cc2N1)CCC3 (centres undefined) | 28.4* | 33.9 | 26.7* | 9.3 | 13.8 | 49.3 | 29.2*
O=C(Nc1cccc(C(F)(F)F)c1)C1CCN(S(=O)(=O)c2cccnc2)CC1 | -4.4 | x | x | x | -22.7 | 12.4 | x
O=C(Nc1nc(-c2ccccn2)cs1)c1ccc(Br)s1 | 30.1* | 25.1 | 5.1 | 2.1 | 13.3 | -1.4 | 69.8*
CCCSc1nnc(Sc2nnnn2-c2ccccc2)s1 | 42.4* | 94.5* | 94.8* | 82.0* | -40.3 | 12.5 | 26.2*
Cc1ccc2nc(NCc3ccccc3)[nH]c2c1 | 82.3* | 9.7 | 75.9* | 85.4* | 23.5 | 39.6 | 51.0*
O=C(Nc1ccccc1)Nc1cc([N+](=O)[O-])ccc1F | 1.3 | 15.1 | 3.0 | -0.3 | -8.6 | -12.2 | x
COc1ccc(CN2CCC(n3nccc3NC(=O)CCc3ccccc3)CC2)c(C)c1C | 1.2 | x | x | x | -10.8 | 4.8 | x
CCOc1cc(NC(=O)c2cccs2)c(OCC)cc1NC(=O)CCC(=O)NCc1ccccn1 | 57.2* | x | 64.1* | 80.7* | 36.6 | 6.4 | 12.1
Cc1ccccc1OCC(O)CNC1CCC(NCC(O)COc2ccccc2C)CC1 (centres undefined) | 100.9* | x | x | x | -33.9 | 99.2* | 101.0*
COc1ccc(CCN2CC(C(=O)N3CCCCCC3)CCC2=O)cc1 (centres undefined) | -2.3 | x | x | x | -14.6 | -14.0 | x
CCCNC(=O)c1ccccc1NC(=O)c1ccc2c(c1)NC(=O)C(C)S2 (centres undefined) | 41.5* | x | x | x | 34.7 | -96.1 | 21.4
COc1ccc(C(=O)/C=C/C(=O)N(Cc2ccccc2OC)C(C(=O)NC2CCCCC2)c2ccncc2)c(O)c1 (centres undefined) | 1.3 | -4.5 | 6.0 | -1.5 | -12.9 | 15.8 | x
CCC(C)(C)NC(=O)c1ccc2c(c1)N(CC(=O)NC1CCCC1)C(=O)C(C)(C)O2 | -4.2 | x | x | x | -8.9 | -8.8 | x
Nc1nc(Nc2ccccc2)nc2ccccc12 | 22.2* | -154.9 | 15.4 | 11.0 | -70.8 | -82.4 | 14.7
CC(C)=CCC/C(C)=C/CC(C)(C)CNCCN1CCNCC1 | 4.7 | 4.4 | 9.9 | 6.8 | -7.8 | -64.2 | x
COc1ccccc1C(=O)NNC(=S)NC(=O)c1cccs1 | 47.7* | x | x | x | 60.5 | 73.2* | 28.0*
Cc1ccc(Cn2ccc(=O)c(OCc3ccccc3)c2C)cc1 | -0.4 | -35.3 | -1.7 | -5.3 | -75.8 | -109.5 | x
O=C(Nc1ccc2c(c1)OCO2)Nc1ccc2c(c1)OCO2 | -3.4 | -135.6 | 4.8 | 1.0 | -81.3 | -129.3 | x
O=C(CSc1cccc[n+]1[O-])CSc1cccc[n+]1[O-] | 55.2* | 0.9 | 6.8 | 5.6 | -15.3 | 9.9 | 11.9
COc1ccc(OC)c(/C=N/NC(=O)c2[nH]ncc2Br)c1 | -1.2 | x | -1.5 | -5.0 | -94.2 | -1.5 | x
COc1cc(C(=O)NNC(=O)C2CC=CCC2C(=O)O)cc(OC)c1OC (centres undefined) | 70.1* | 64.8* | 44.4* | 60.3* | 39.0 | 5.2 | -3.2
O=S(=O)(Nc1ccc(F)cc1Cl)c1ccc(-c2cnc(C3CC3)o2)cc1 | 81.8* | x | x | x | 55.5 | 67.6* | 52.0*
NNC(=O)/C(=C\c1ccco1)NC(=O)c1ccco1 | 70.2* | x | x | x | 15.9 | -11.2 | 6.8
COc1ccccc1NC(=O)NC1(C(=O)N2CCCCC2)CCCCC1 | 2.1 | x | x | x | -10.1 | 13.5 | x
CCN(C(=O)CSc1nnc(CNc2cccc(OC)c2)n1C1CCCCC1)C1CCS(=O)(=O)C1 (centres undefined) | 5.5 | x | x | x | -18.9 | 3.1 | x
C[C@H](NC(=O)c1ccco1)C(=O)NCCc1ccc(S(N)(=O)=O)cc1 | 0.1 | x | -1.8 | -0.7 | -6.0 | 9.4 | x
CCC1=C/C(=C/c2sc3ccccc3[n+]2CC)CC(C)(C)C1 | -8.2 | -16.9 | 15.5 | 1.7 | -0.8 | -41.9 | x
N#Cc1c(NC(=O)/C=C/c2ccco2)sc2c1CCCC2 | 92.7* | 92.6* | 89.7* | 90.9* | 49.3 | 26.1 | 78.4*
